The results in this text go back to publication PMC5540273 (PLoS ONE, 2017).

Some test systems named below: MST1R; MST4; MTOR; MUSK; MYLK2; MYLK4.
What all share (conditions): concentration: 1 μM, replicates: in singlicate; n = 1
In a further assay the test system is T1, MRCKB.
T1 construct: gene CDC42BPB

A further assay relates to T2, MST1.
T2 construct: gene STK4

The test system of another assay is T3, MST2.
T3 construct: gene STK3

In the next assay the test system is T4, MST3.
T4 construct: gene STK24
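Further: KINOMEscan kinase panel screen.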

As for `CCS(=O)c1ccc(-c2coc3ccc(-c4nnc(C)o4)cc23)cc1` (stereo not drawn), the “%Inh” value is reported as 0% in the assay with MRCKB; 15% in the assay on MST1R; 33% in the assay with MST1; 0% in the assay with MST2; 17% in the assay on MST3; 0% in the assay with MST4. Further, the “%Inh” value with MTOR is on record as 2%; in the assay with MUSK, 0%; in the assay with MYLK2 it was 5%; in the assay on MYLK4, 4%.
For the compound `Cc1c(Cn2c(C)nn3c(=O)cc(N4CCO[C@H](C)C4)nc23)cccc1C(F)(F)F` [GSK2373690], the “%Inh” value with MRCKB is 0%; in the assay on MST1R it was 41%; in the assay on MST1, 2%; in the assay with MST2, 7%; in the assay on MST3, 0%; with MST4 it was 0%. Also, the “%Inh” value in the assay on MTOR turned out to be 57%; in the assay on MUSK, 28%; in the assay with MYLK2, 2%; in the assay with MYLK4, 99.8%.
Regarding `Cn1c(=O)c(F)c(Nc2ccc(I)cc2F)c2c(=O)n(OC[C@H](O)CO)cnc21`, the “%Inh” value in the assay with MRCKB is 0%; in the assay with MST1R, 0%; in the assay on MST1 it was 19%; with MST2, 0%; in the assay on MST3, 0%; with MST4 it was 0%. The “%Inh” value with MTOR is recorded as 0%; with MUSK, 8%; with MYLK2, 1%; in the assay on MYLK4, 0%.
As for `O=C(NCc1cccs1)c1cc(C(=O)c2c(Cl)cccc2Cl)c[nH]1` [GW823670], the “%Inh” value was 0% in the assay on MRCKB; 0% in the assay on MST1R; 15% with MST1; 0% with MST2; 0% in the assay with MST3; 0% with MST4. Moreover, the “%Inh” value with MTOR is 0%; in the assay on MUSK, 2%; with MYLK2, 0%; in the assay on MYLK4, 4%.
Regarding `Nc1nc(N)c2nc(-c3ccccc3)[nH]c2n1` [SKF-12778], the “%Inh” value with MRCKB turned out to be 0%; with MST1R, 0%; with MST1, 4%; in the assay with MST2 it was 32%; in the assay with MST3, 13%; in the assay on MST4, 10%. Further, the “%Inh” value with MTOR is on record as 26%; in the assay with MUSK, 18%; in the assay with MYLK2, 2%; in the assay on MYLK4 it was 1%.
In the case of `COC(=O)c1c(-c2ccccc2)c2cc(Br)ccc2c(=O)n1Cc1ccc(S(C)(=O)=O)cc1`, the “%Inh” value in the assay with MRCKB is listed as 0%; with MST1R it was 43%; in the assay on MST1, 10%; in the assay on MST2 it was 32%; with MST3, 5%; in the assay on MST4, 0%. Further, the “%Inh” value with MTOR is recorded as 28%; in the assay on MUSK it was 7%; in the assay with MYLK2 it was 0%; with MYLK4, 2%.
For `Cc1nn2c(=O)cc(N3CCOCC3)nc2n1Cc1cccc(Cl)c1Cl` [GSK2342769], the “%Inh” value is given as 0% with MRCKB; 13% with MST1R; 0% with MST1; 4% in the assay with MST2; 0% in the assay with MST3; 0% with MST4. In addition, the “%Inh” value worked out at 45% with MTOR, 18% in the assay on MUSK, 0% with MYLK2 and 4% in the assay with MYLK4.
As to `COc1cc2ncn(-c3cc(OCc4ccc(S(C)(=O)=O)cc4)c(C(N)=O)s3)c2cc1OC` [GW869979], the “%Inh” value was found to be 0% in the assay with MRCKB; 0% in the assay on MST1R; 0% in the assay on MST1; 44% in the assay on MST2; 7% in the assay on MST3; 14% in the assay on MST4. The “%Inh” value with MTOR came out at 6%; in the assay with MUSK, 0%; in the assay on MYLK2 it was 0%; in the assay on MYLK4, 8%.
Consider `COc1cc(OC)cc(-c2cc3cnc(N)nc3nc2NC(=O)NC(C)(C)C)c1`, for which the “%Inh” value was determined as 0% with MRCKB; 0% in the assay with MST1R; 0% in the assay on MST1; 1% with MST2; 0% with MST3; 0% in the assay on MST4. For the same compound, the “%Inh” value in the assay on MTOR is 58%; in the assay on MUSK, 0%; in the assay on MYLK2, 13%; with MYLK4 it was 11%.
`CCC(=O)c1c(-c2ccccc2)c2cc(Cl)ccc2c(=O)n1Cc1cc(C(=O)NC2CC2)n(C)n1`: the “%Inh” value stood at 0% with MRCKB; 37% in the assay on MST1R; 12% in the assay on MST1; 0% in the assay with MST2; 0% in the assay on MST3; 0% with MST4. Besides, the “%Inh” value stood at 12% in the assay with MTOR, 2% with MUSK, 0% with MYLK2 and 0% in the assay with MYLK4.
Consider `O=C(Nc1n[nH]c2nc(-c3ccccc3)c(Cl)cc12)C1CC1` [SB-734909], for which the “%Inh” value in the assay with MRCKB worked out at 6%; in the assay with MST1R, 0%; in the assay on MST1, 12%; in the assay with MST2, 50%; in the assay with MST3, 0%; with MST4 it was 37%. Besides, the “%Inh” value is on record as 19% with MTOR, 19% with MUSK, 93.2% in the assay on MYLK2 and 33% in the assay with MYLK4.
Take `COc1cc2nccc(Nc3cccc(Oc4ccccc4)c3)c2cc1OC.Cl` [GW284543]: the “%Inh” value in the assay on MRCKB is listed as 0%; with MST1R, 18%; with MST1 it was 1%; in the assay with MST2, 47%; with MST3, 0%; in the assay with MST4 it was 0%. Besides, the “%Inh” value is 15% in the assay with MTOR, 6% in the assay on MUSK, 0% with MYLK2 and 0% with MYLK4.
Turning to `COc1ccc(-c2cc3c(C)nc(N)nc3n([C@H]3CC[C@H](OCCO)CC3)c2=O)cn1`, the “%Inh” value is given as 0% with MRCKB; 0% with MST1R; 6% in the assay with MST1; 0% in the assay on MST2; 23% in the assay on MST3; 0% with MST4. The “%Inh” value in the assay with MTOR turned out to be 96.3%; in the assay on MUSK, 0%; with MYLK2, 2%; in the assay with MYLK4, 7%.
Regarding `Nc1ncnc2c1ncn2-c1cccc(F)c1` [SKF-97560], the “%Inh” value in the assay on MRCKB was 0%; with MST1R, 0%; in the assay on MST1, 0%; in the assay with MST2, 50%; in the assay with MST3, 0%; in the assay with MST4 it was 37%. Also, the “%Inh” value in the assay on MTOR is 14%; with MUSK, 0%; with MYLK2, 0%; in the assay with MYLK4, 11%.
In the case of `Cc1ccc(Oc2ccc(Nc3ncnc4cc[nH]c34)cc2C)cn1`, the “%Inh” value is 0% with MRCKB; 35% in the assay with MST1R; 0% in the assay on MST1; 15% in the assay on MST2; 3% in the assay with MST3; 0% with MST4. Moreover, the “%Inh” value with MTOR was 0%; with MUSK, 0%; in the assay on MYLK2, 18%; in the assay with MYLK4, 19%.
Regarding `Nc1n[nH]c2ncc(-c3ccccc3)cc12` [SB-517081], the “%Inh” value stood at 0% with MRCKB; 41% in the assay on MST1R; 0% with MST1; 0% in the assay with MST2; 0% in the assay with MST3; 0% with MST4. The “%Inh” value in the assay with MTOR is listed as 7%; in the assay on MUSK, 28%; in the assay on MYLK2 it was 15%; in the assay with MYLK4, 61%.
Regarding `Nc1n[nH]c2nnc(-c3ccccc3)c(-c3ccccc3)c12` [GW554060], the “%Inh” value is recorded as 0% in the assay on MRCKB; 40% in the assay with MST1R; 0% in the assay on MST1; 0% in the assay on MST2; 0% in the assay on MST3; 0% in the assay with MST4. For the same compound, the “%Inh” value in the assay with MTOR is listed as 12%; in the assay on MUSK, 20%; in the assay with MYLK2, 0%; in the assay on MYLK4 it was 1%.
`Fc1cccc(CSc2nnc(-c3ccc4c(c3)CCO4)o2)c1`: the “%Inh” value in the assay on MRCKB was 0%; in the assay with MST1R, 35%; in the assay with MST1, 3%; in the assay with MST2, 0%; with MST3 it was 0%; with MST4, 0%. Moreover, the “%Inh” value with MTOR is listed as 36%; in the assay on MUSK, 0%; in the assay on MYLK2 it was 11%; in the assay with MYLK4, 0%.
Regarding `CCC(=O)c1c(-c2ccccc2)c2cc(Cl)ccc2c(=O)n1Cc1cc(S(C)(=O)=O)n(CC(N)=O)n1`, the “%Inh” value with MRCKB, in the assay with MST1R, with MST1, with MST2, in the assay on MST3 and in the assay with MST4 was 0% each time. The “%Inh” value is on record as 40% with MTOR, 0% in the assay on MUSK, 0% in the assay on MYLK2 and 0% with MYLK4.
Regarding `CCn1c(-c2ccoc2)nc2cnccc21` [SB-733887], the “%Inh” value with MRCKB, with MST1R, with MST1, in the assay with MST2, in the assay with MST3 and in the assay with MST4 was 0% throughout. Further, the “%Inh” value in the assay on MTOR stood at 29%; with MUSK, 2%; in the assay with MYLK2, 18%; in the assay on MYLK4, 0%.
Consider `Nc1ncnc2c1ncn2-c1cccc2ccccc12` [SKF-97184], for which the “%Inh” value was found to be 0% in the assay on MRCKB; 6% with MST1R; 7% with MST1; 0% in the assay with MST2; 0% with MST3; 0% in the assay on MST4. Moreover, the “%Inh” value worked out at 28% with MTOR, 0% in the assay with MUSK, 0% with MYLK2 and 4% in the assay on MYLK4.
